Results filed as inconclusive are left out. Activity calls are given as the source filed them. Calls follow the shape of the dose curve; as a rule, active = well fitted curve in the direction sought with a large enough effect; inconclusive = small, poorly fitted or top-dose-only effect, or another doubt; inactive = no such curve, though single readings can be large; an effect the other way counts as inactive or inconclusive.
How the values were obtained:
[1] = Quantitative High-Throughput drug screen in 47 multiple myeloma cell lines against the NCATS MIPE library collection: KMS20_JCRB cell viability assay (AID 1918973); also: nearly all actives have a fitted effect of over 45% in size
Method in brief: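 CellTiter-Glo ATP luminescence gave viability after 48 h compound treatment at 37C of 500 multiple myeloma cells per well. Normalisation used DMSO-only wells as 100% and media-only wells as 0% viability; primary qHTS of approved and investigational drugs.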

[2] = Quantitative High-Throughput drug screen in 47 multiple myeloma cell lines against the NCATS MIPE library collection: KMS26_JCRB cell viability assay (AID 1918975); also: nearly all actives have a fitted effect of over 45% in size
Method in brief: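 Luminescent ATP measurement with CellTiter-Glo gives viability, scaled between DMSO-only wells (100%) and media-only wells (0%). Cells, 500 per well, faced library compounds for 48 hours at 37C.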

[3] = Quantitative High-Throughput drug screen in 47 multiple myeloma cell lines against the NCATS MIPE library collection: MMM1_PLB cell viability assay (AID 1918976); also: nearly all actives have a fitted effect of over 35% in size
Method in brief: (§1)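 Inhibition of viability over 48 h was scored by ATP content (CellTiter-Glo) in 500-cell wells. Zero and full viability were defined by media-only and DMSO-only wells.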

[4] = Quantitative High-Throughput drug screen in 47 multiple myeloma cell lines against the NCATS MIPE library collection: MOLP8_DSMZ cell viability assay (AID 1918977); also: nearly all actives have a fitted effect of over 45% in size
Method in brief: as §1

[5] = Quantitative High-Throughput drug screen in 47 multiple myeloma cell lines against the NCATS MIPE library collection: NCIH929_DSMZ cell viability assay (AID 1918978); also: nearly all actives have a fitted effect of over 35% in size
Method in brief: as §1

[6] = Quantitative High-Throughput drug screen in 47 multiple myeloma cell lines against the NCATS MIPE library collection: OCIMY1_PLB cell viability assay (AID 1918979); also: nearly all actives have a fitted effect of over 35% in size; as to viability: series mostly up to about 46 µM
Method in brief: as §1

[7] = Quantitative High-Throughput drug screen in 47 multiple myeloma cell lines against the NCATS MIPE library collection: MM1S_ATCC cell viability assay (AID 1918980); also: nearly all actives have a fitted effect of over 45% in size
Method in brief: as §1

[8] = Quantitative High-Throughput drug screen in 47 multiple myeloma cell lines against the NCATS MIPE library collection: MM1R_ATCC cell viability assay (AID 1918981); also: nearly all actives have a fitted effect of over 35% in size
Method in brief: as §1

[9] = Quantitative High-Throughput drug screen in 47 multiple myeloma cell lines against the NCATS MIPE library collection: LP1_DSMZ cell viability assay (AID 1918982); also: nearly all actives have a fitted effect of over 35% in size
Method in brief: as §1

[10] = Quantitative High-Throughput drug screen in 47 multiple myeloma cell lines against the NCATS MIPE library collection: L363_DSMZ cell viability assay (AID 1918984); also: nearly all actives have a fitted effect of over 40% in size
Method in brief: as §1

[11] = Quantitative High-Throughput drug screen in 47 multiple myeloma cell lines against the NCATS MIPE library collection: OCIMY5_PLB cell viability assay (AID 1918988); also: nearly all actives have a fitted effect of over 65% in size
Method in brief: as §1

[12] = Quantitative High-Throughput drug screen in 47 multiple myeloma cell lines against the NCATS MIPE library collection: OPM1_PLB cell viability assay (AID 1918989); also: nearly all actives have a fitted effect of over 40% in size
Method in brief: as §1

[13] = Quantitative High-Throughput drug screen in 47 multiple myeloma cell lines against the NCATS MIPE library collection: SKMM1_PLB cell viability assay (AID 1919863); conditions: SKMM1 myeloma viability, CellTiter-Glo ATP, 48 h; viability: active compounds read low; also: nearly all actives have a fitted effect of over 35% in size; as to viability: series mostly up to about 46 µM
Method in brief: as §1

[14] = Quantitative High-Throughput drug screen in 47 multiple myeloma cell lines against the NCATS MIPE library collection: U266_ATCC cell viability assay (AID 1919864); also: nearly all actives have a fitted effect of over 35% in size
Method in brief: as §1

[15] = Quantitative High-Throughput drug screen in 47 multiple myeloma cell lines against the NCATS MIPE library collection: XG6_PLB cell viability assay (AID 1919865); also: nearly all actives have a fitted effect of over 40% in size
Method in brief: as §1

[16] = Quantitative High-Throughput drug screen in 47 multiple myeloma cell lines against the NCATS MIPE library collection: XG1_PLB cell viability assay (AID 1919866); also: nearly all actives have a fitted effect of over 35% in size
Method in brief: as §1

[17] = Quantitative High-Throughput drug screen in 47 multiple myeloma cell lines against the NCATS MIPE library collection: VP6_DJ cell viability assay (AID 1919867); also: nearly all actives have a fitted effect of over 40% in size
Method in brief: as §1

[18] = Quantitative High-Throughput drug screen in 47 multiple myeloma cell lines against the NCATS MIPE library collection: KMS28PE_JCRB cell viability assay (AID 1918983); also: nearly all actives have a fitted effect of over 35% in size
Method in brief: as §1

[19] = Quantitative High-Throughput drug screen in 47 multiple myeloma cell lines against the NCATS MIPE library collection: OCIMY7_PLB cell viability assay (AID 1918987); also: nearly all actives have a fitted effect of over 65% in size
Method in brief: as §1
Potency is read from the fitted curve at half-maximal effect.

Oc1c(Cl)cc(Cl)c2cccnc12
active: Potency [1] 11.8 µM | Potency [2] 14.8 µM | Potency [3] 16.6 µM | Potency [4] 11.8 µM | Potency [5] 10.5 µM | Potency [6] 18.7 µM | Potency [7] 7.43 µM | Potency [8] 11.8 µM | Potency [9] 26.4 µM | Potency [10] 9.35 µM | Potency [11] 6.62 µM | Potency [12] 10.5 µM | Potency [13] 18.7 µM | Potency [14] 8.33 µM | Potency [15] 4.69 µM | Potency [16] 11.8 µM | Potency [17] 5.9 µM

CCCc1nc(C)c2c(=O)[nH]c(-c3cc(S(=O)(=O)N4CCN(CC)CC4)ccc3OCC)nn12
active: Potency [1] 11.8 µM | Potency [3] 6.62 µM | Potency [4] 5.26 µM | Potency [6] 4.69 µM | Potency [7] 4.69 µM | Potency [8] 4.18 µM | Potency [9] 4.69 µM | Potency [18] 8.33 µM | Potency [10] 4.18 µM | Potency [11] 5.9 µM | Potency [12] 7.43 µM | Potency [13] 9.35 µM | Potency [14] 5.9 µM | Potency [15] 4.69 µM | Potency [16] 5.9 µM | Potency [17] 5.9 µM

CNS(=O)(=O)Cc1ccc2[nH]cc(CCN(C)C)c2c1
inactive: Potency [1] | Potency [2] | Potency [5] | Potency [6] | Potency [8] | Potency [9] | Potency [11] | Potency [12] | viability [13] 112% | Potency [15] | Potency [16]

CNS(=O)(=O)CCc1ccc2[nH]cc(C3CCN(C)CC3)c2c1
inactive: Potency [4]
active: Potency [1] 0.935 µM | Potency [2] 2.96 µM | Potency [10] 23.5 µM | Potency [11] 1.18 µM | Potency [12] 5.26 µM | Potency [13] 4.18 µM | Potency [15] 0.372 µM | Potency [16] 0.743 µM

CC[C@H](NC(C)C)[C@H](O)c1ccc(O)c2[nH]c(=O)ccc12
inactive: Potency [1] | Potency [2] | Potency [5] | Potency [6] | Potency [9] | Potency [18] | Potency [10] | Potency [12] | Potency [14] | Potency [15] | Potency [16]
active: Potency [8] 0.59 µM | Potency [11] 0.0833 µM

N[C@@H](C(=O)N[C@@H]1C(=O)N2C(C(=O)O)=C(Cl)CS[C@H]12)c1ccccc1
inactive: Potency [1] | Potency [2] | Potency [4] | Potency [7] | Potency [9] | Potency [18] | Potency [12] | viability [13] 123% | Potency [15]

Cn1c(=O)c2c(ncn2CC(O)CO)n(C)c1=O (stereo not drawn)
inactive: Potency [1] | Potency [3] | Potency [4] | Potency [5] | Potency [6] | Potency [7] | Potency [8] | Potency [9] | Potency [18] | Potency [11] | Potency [12] | Potency [15]
active: Potency [10] 5.26 µM

COc1cc2nc(N3CCCN(C)CC3)nc(NC3CCN(Cc4ccccc4)CC3)c2cc1OC
active: Potency [1] 0.833 µM | Potency [3] 5.26 µM | Potency [4] 4.69 µM | Potency [6] 5.9 µM | Potency [8] 4.18 µM | Potency [9] 4.69 µM | Potency [10] 1.66 µM | Potency [19] 6.62 µM | Potency [11] 11.8 µM | Potency [12] 2.35 µM | Potency [13] 7.43 µM | Potency [14] 2.35 µM | Potency [15] 2.35 µM | Potency [16] 2.96 µM | Potency [17] 4.69 µM

CCCCOc1ccc(CC(=O)NO)cc1
inactive: Potency [16]
active: Potency [1] 16.6 µM | Potency [2] 10.5 µM | Potency [3] 13.2 µM | Potency [8] 8.33 µM | Potency [18] 20.9 µM | Potency [10] 18.7 µM | Potency [19] 16.6 µM | Potency [11] 9.35 µM | Potency [12] 14.8 µM | Potency [14] 8.33 µM

NC1(c2ccc(-c3nc4ccn5c(=O)[nH]nc5c4cc3-c3ccccc3)cc2)CCC1
active: Potency [1] 5.26 µM | Potency [2] 14.8 µM | Potency [3] 0.332 µM | Potency [4] 3.72 µM | Potency [5] 0.059 µM | Potency [7] 0.662 µM | Potency [8] 5.26 µM | Potency [18] 6.62 µM | Potency [10] 2.64 µM | Potency [12] 3.32 µM | Potency [13] 7.43 µM | Potency [14] 20.9 µM | Potency [15] 20.9 µM | Potency [16] 20.9 µM | Potency [17] 1.87 µM

C[C@@H](NCCCc1cccc(C(F)(F)F)c1)c1cccc2ccccc12
inactive: Potency [1] | Potency [2] | Potency [4] | Potency [5] | Potency [6] | Potency [8] | Potency [9] | Potency [18] | Potency [10] | Potency [11] | viability [13] 110% | Potency [14] | Potency [15]

C[C@@H]1C[C@H]2[C@@H]3CCC4=CC(=O)C=C[C@]4(C)[C@@]3(Cl)[C@@H](O)C[C@]2(C)[C@@]1(OC(=O)c1ccco1)C(=O)CCl
active: Potency [1] 7.43 µM | Potency [2] 14.8 µM | Potency [3] 18.7 µM | Potency [5] 3.32 µM | Potency [8] 16.6 µM | Potency [11] 16.6 µM | Potency [12] 10.5 µM | Potency [14] 9.35 µM | Potency [15] 1.66 µM | Potency [16] 3.72 µM | Potency [17] 2.96 µM

CC(N)C12CC3CC(CC(C3)C1)C2 (stereo not drawn)
inactive: Potency [1] | Potency [2] | Potency [4] | Potency [6] | Potency [8] | Potency [9] | Potency [18] | viability [13] 118% | Potency [15] | Potency [16] | Potency [17]

CN(CCOc1ccc(CC2SC(=O)NC2=O)cc1)c1ccccn1 (stereo not drawn)
inactive: Potency [1] | Potency [4] | Potency [5] | Potency [6] | Potency [9] | Potency [12] | viability [13] 112% | Potency [15] | Potency [16] | Potency [17]
active: Potency [3] 14.8 µM | Potency [7] 16.6 µM | Potency [11] 1.05 µM | Potency [14] 16.6 µM

— PubChem BioAssay (NCATS)
